Experimental findings from PubChem BioAssay AID720541 (National Center for Advancing Translational Sciences (NCATS), 2013) are described below.

Each structure is given as a SMILES string. “And” between values parts separate entries of the source, which are not always exact repeats. Identical values can stand only once. Screen size: about 1,300 compounds; about 420 (32%) were called active. Another 32% or so got no clear call; they are omitted. Some of the results follow. A number with no mark means an inactive call. The call rests on the fitted dose curve; in most records, active means well fitted inhibition curve with a large enough effect; inconclusive means small, poorly fitted or top-dose-only effect; inactive means no such curve, though single readings can be large or run the other way.
On the % scale 0 is the no-effect control and ±100 the full control effect; potency means the concentration at half of the fitted maximal effect.

In the assay the target is C-terminal-binding protein 1 (Homo sapiens) (UniProt Q13363). As to the kind of experiment: qHTS for Inhibitors of the Phosphatase Activity of Eya2: Carboxyl-terminal binding protein (CtBP) Counterscreen for Cherry-picked Compounds. Further: nearly all actives have a fitted effect of over 65% in size. As to conditions: purified protein-protein binding, AlphaScreen, 3 h; series mostly up to 46.1 µM; activity change, negative = inhibition: at the top concentration. In outline:
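Cherry-picked compounds (final 2.5 nM–46 uM) were incubated 2 h at RT with 25 nM CtBP-6xHIS and 25 nM GST-E1A. Alpha beads (20 ug/mL) were then added for 1 h, light-protected; DMSO and E1A peptide inhibitor wells set the normalization.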
`COc1cccc2c1C(=O)/C(=C/c1ccc(N(C)C)cc1)C2`: the Potency is 4.78 µM (active).
As to `COCCNC(=O)c1cccc(OC2CCN(Cc3ccc(F)cc3OC)CC2)c1`, the “activity change, negative = inhibition” value was 0.126%.
Still for that read-out and setting: the result for `CCC(=O)N1c2ccc(S(=O)(=O)N3CCN(c4ccc([N+](=O)[O-])cc4)CC3)cc2CC1C` (stereo not drawn) reads -6.96%.
As for `COC(=O)c1ccc(C23CC4(C2)[C@H](CN(CC2CCCCC2)[C@@H]4c2ccccc2)C3c2ccc(Cl)nc2)cc1` (stereo partly drawn), the “activity change, negative = inhibition” value was -11.6%.
Turning to `CCn1c(SCC(=O)N2CCN(c3ccccc3)CC2)nc2c(c1=O)SC(C)C2` (stereo not drawn), the “activity change, negative = inhibition” value is -14.2%.
In the case of `O=C(CN1C(=O)/C(=C/c2ccco2)SC1=S)Nc1ccc(C(=O)O)c(O)c1`, the Potency is 10.7 µM (active).
Consider `COc1cc2[nH]cc(C(=O)NCc3ccccc3)c(=O)c2cc1OC`, for which the Potency is 3.79 µM (active).
As to `O=C(NCc1ccco1)C1CC2CCC1C2` (stereo not drawn), the “activity change, negative = inhibition” value was 7.12%.
The same measure, in the same setting: to `O=S(=O)(c1ccc(Cl)cc1)N1CCOCC1` belongs 9.26%; to `O=C(Nc1ccc(-c2nc3cccnc3s2)cc1)C1CCCO1` (stereo not drawn), -24.7%.
`Cc1nc(S/C(=C\c2ccc(-c3ccc(C(=O)O)c(Cl)c3)o2)C(=O)O)n[nH]1`: the Potency is 13.5 µM (active).
As to `COc1ccc(-c2noc(N3CCC(C(=O)Nc4cc(OC)ccc4OC)CC3)n2)cc1`, the “activity change, negative = inhibition” value was -27.5%.
`C/C(N)=C(/C#N)C(=O)CSc1nnc(Nc2cccc(C)c2)s1`: the “activity change, negative = inhibition” value was -9.35%.
For `Cc1cc(NC(=O)CSc2nnc(Nc3ccccc3F)s2)no1`, the “activity change, negative = inhibition” value is 3.43%.
Same read-out and setting: the result for `CCOc1ccc2c(c1)C(c1ccc(C)cc1)=NNC(c1ccc(OC)cc1)=N2` reads -25.4%.
As for `CCN(CC)c1ccc(NC(=O)c2ccc3c(c2)c(C)c(C)n3C)cc1`, the Potency was 10.7 µM (active).
On to `CS(=O)(=O)c1ccc2nc(NC(=O)c3ccccc3Cl)sc2c1`, for which the “activity change, negative = inhibition” value was 8.19%.
With `c1ccc(-c2ccc(C3=Nn4c(nnc4-c4cc(-c5ccccc5)n[nH]4)SC3)cc2)cc1`, the “activity change, negative = inhibition” value was -3.15%.
Take `CNC(=O)c1cc2c(cn1)[nH]c1ccccc12`: the “activity change, negative = inhibition” value is -22%.
On the same count and under the same terms, the result for `CCc1nc2ccc(C(=O)NCCCN(C)C)cn2c1N(C)Cc1ccc(OC)cc1` reads -3.62%.
Regarding `Cc1ccc(NC(=O)/C=C/c2ccc3c(c2)OCO3)cc1S(=O)(=O)N1CCOCC1`, the Potency is 6.75 µM (active).
In the case of `Cc1cc(C)n2nc(C(=O)NC3CCCc4ccccc43)nc2n1` (stereo not drawn), the “activity change, negative = inhibition” value is -1.35%.
Still for that read-out and setting: the result for `CC1CCCCC1NC(=O)COC(=O)c1c2c(nc3ccccc13)/C(=C\c1ccco1)CC2` (stereo not drawn) reads -25.9%.
As for `COc1ccc(-c2cc(C3CCNCC3)[nH]n2)cc1`, the “activity change, negative = inhibition” value is 9.67%.
Take `Cc1ccc(NC(=O)CN2C(=O)S/C(=C\c3cc(Cl)c(OCC(=O)O)c(Cl)c3)C2=O)cc1`: the Potency was 15.1 µM (active).
Consider `O=C(c1ccc2c(=O)n3c(nc2c1)CCCCC3)N1CCN(c2cccc(Cl)c2)CC1`, for which the Potency was 16.9 µM (active).
For the compound `COc1cc(N(C)C)c(OC)cc1/C=C1\C=Cc2ccccc21`, the Potency is 5.36 µM (active).
As to `O=C(Nc1nc(-c2ccc(S(=O)(=O)N3CCOCC3)cc2)cs1)c1ccccc1`, the Potency was 6.75 µM (active) and 7.57 µM (active).
`O=c1[nH]c(SCCOc2ccccc2F)nc2ccccc12`: the “activity change, negative = inhibition” value was -27.8%.
As for `CCN1CCN(c2nn3c(=O)c4ccccc4nc3c3ccccc23)CC1`, the Potency was 9.53 µM (active).
In the case of `CCCCOC(=O)CCCc1ccc([N+](=O)[O-])cc1[N+](=O)[O-]`, the “activity change, negative = inhibition” value was -29.8%.
As to `Cc1cc(Nc2ccccc2C(=O)O)n(-c2cccc(Cl)c2)n1`, the Potency was 7.57 µM (active).
On to `CCOc1ccc2nc(N3CCCC(C(=O)N4CCN(CC)CC4)C3)sc2c1` (stereo not drawn), for which the “activity change, negative = inhibition” value is -6.01%.
As to `N#Cc1ccc(CSc2nnc(-c3c[nH]c4ccccc34)n2-c2ccccc2)cc1`, the “activity change, negative = inhibition” value was -10.5%.
As for `CCNc1ccc2noc3c2c1C(=O)c1ccccc1-3`, the Potency was 7.57 µM (active).
`COc1ccc(CCn2c(=N)c(C(=O)NCC3CCCO3)cc3c(=O)n4ccccc4nc32)cc1` (stereo not drawn): the Potency was 12 µM (active).
Consider `Cc1oc2cc([N+](=O)[O-])c(O)c([N+](=O)[O-])c2c1C(=O)c1ccc(Cl)cc1`, for which the Potency is 16.9 µM (active).
For `Cc1sc(NC(=O)C2=COCCO2)c(C(N)=O)c1C`, the “activity change, negative = inhibition” value is -82.8%.
For `CCOc1cccc(CN2CCC(CCC(=O)NC3CC3)CC2)c1O`, the “activity change, negative = inhibition” value was 5.16%.
Turning to `CN(C)c1ccc(/C=C/c2ccnc3ccc(-c4ccccc4)cc23)cc1`, the Potency was 12 µM (active).
Take `COc1cc(CNCc2ccc(OC)cc2OC)cc(OC)c1`: the “activity change, negative = inhibition” value is 3.5%.
Regarding `Cc1c(C(=O)/C=C/N(C)C)nnn1-c1ccc(Cl)cc1Cl`, the “activity change, negative = inhibition” value was 3.68%.
Turning to `Cc1cc(C)cc(COc2ccc3c(C)c(CC(=O)O)c(=O)oc3c2C)c1`, the “activity change, negative = inhibition” value was -27.5%.
`Cc1c(CCC(=O)O)c(=O)oc2c(C)c(OCc3cc4c(cc3Cl)OCO4)ccc12`: the Potency is 13.5 µM (active).
Take `O=C(Nc1ccccc1)c1ccc2nc(-c3ccco3)c(-c3ccco3)nc2c1`: the Potency is 13.5 µM (active).
Still for that read-out and setting: to `N#Cc1c(N)n(-c2cccc(C(=O)O)c2)c2nc3ccccc3nc12` belongs 10.7 µM (active).
As to `CCN(CC)C(=O)CC(c1ccc(OC)cc1)c1c(OC)cc(OC)c2ccc(=O)oc12` (stereo not drawn), the “activity change, negative = inhibition” value is 3.43%.
For `O=C(Nc1cccc(O)c1)c1cccc(C(=O)Nc2cccc(O)c2)c1`, the Potency is 8.49 µM (active).
